IL1B secr inh: qHTS for Inhibitors of Inflammasome Signaling: IL-1-beta AlphaLISA Primary Screen; activity change, % at 57.5 µM; AID 743279, 2014; 360,000 compounds, 4.7% hits; THP-1 LPS/ATP IL-1B secretion, AlphaLISA, 16 h; stronger effect = lower value; in the data active means activity change below about -50%; inconclusive means mostly about -30% to -49%
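THP-1 cells pretreated 1 hr with compounds (up to 57.5 uM final), then stimulated with LPS (250 ng/mL final) plus ATP (1.25 mM final); secreted IL-1B measured by AlphaLISA after 16 hr, decreased signal indicating inhibition.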
DT40 TDP1 no CPT: qHTS for Inhibitors of human tyrosyl-DNA phosphodiesterase 1 (TDP1): qHTS in cells in absence of CPT; DT40 Tdp1-/- hTDP1 cells, no CPT, ATP luminescence, 48 h; Potency, µM (titrated, usually from 46.2 µM), hits mostly inhibitors; 420,000 compounds, 15% hits; further: nearly all actives have a fitted effect of over 55% in size
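Growth kinetics read by CellTiter-Glo luminescence after ≥48 hr at 37 °C. Cells: DT40 Tdp1-/- stably carrying human TDP1, 400 per well, compound exposure in the absence of CPT (DMSO vehicle).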
TDP1 cell CPT: qHTS for Inhibitors of human tyrosyl-DNA phosphodiesterase 1 (TDP1): qHTS in cells in presence of CPT; chicken DT40 Tdp1-/-;hTDP1 cells + 20 nM CPT, ATP luminescence, 48 h; 420,000 compounds, 12% hits; Potency, µM (titrated, usually from 46.2 µM), hits mostly inhibitors; further: nearly all actives have a fitted effect of over 55% in size
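Cell growth measured by CellTiter-Glo luminescence after a minimum 48 h, 37 C compound exposure with 20 nM CPT in Tdp1-knockout DT40 cells stably expressing hTDP1, seeded 400/well; qHTS titration format.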
HT1080NT lethal: qHTS for induction of synthetic lethality in tumor cells producing 2HG: qHTS for the HT-1080-NT fibrosarcoma cell line; HT-1080-NT fibrosarcoma viability, CellTiter-Glo ATP luminescence, 48 h; Potency, µM (series often up to 46.1 µM), actives largely listed as cytotoxic; 360,000 compounds, 1.6% hits; AID 686970, 2013;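 further: NT is the 2HG producing partner of a matched IDH1 knockdown line; nearly all actives have a fitted effect of over 55% in size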
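Luminescent CellTiter-Glo readout after 48 hours of compound exposure at 37 degrees C defined viability of HT-1080-NT cells. Activity was normalized to DMSO wells and cell-free media wells; concentration-response curves were fitted and assigned curve classes.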
HT1080 IDH1KD tx: qHTS for induction of synthetic lethality in tumor cells producing 2HG: qHTS for the HT-1080-IDH1KD cell line; 360,000 compounds, 2% hits; HT-1080 IDH1 knockdown viability, ATP luminescence, 48 h; Potency, µM (top dose mostly 46.1 µM), most hits filed as cytotoxic
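IDH1KD HT-1080 cells, 750/well, RPMI + 5% FBS; compound pinned after 2 h settling; 48 h, 37 °C; CellTiter-Glo luminescence; % activity normalised to DMSO and no-cell wells; curves fitted, classed by r2 and efficacy.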
Of the large screens only hits and unclear results are named; the others gave an inactive call. Rows were chosen to be rich in hits. Some 19% of all compounds tested hit in one or more screens of this group. Unless noted, the call rests on the fitted dose curve; in most records, active means well fitted curve in the direction sought with a large enough effect; inconclusive means small, poorly fitted or top-dose-only effect, or another doubt; inactive means no such curve, though single readings can be large; an effect the other way counts as inactive or inconclusive.

Cc1ccn2c(Nc3ccccc3C)c(-c3cccnc3)nc2c1	DT40 TDP1 no CPT inconclusive, TDP1 cell CPT 16.4µM
Nc1nc(NCCCN2CCOCC2)nc(Nc2ccc(Cl)cc2)c1[N+](=O)[O-]	DT40 TDP1 no CPT inconclusive, TDP1 cell CPT inconclusive (no result: IL1B secr inh)
CCCC(=O)Nc1cc(OC)c(NC(=S)Nc2ccc(CC)cc2)cc1OC	DT40 TDP1 no CPT 16µM
CCOC(=O)C1=NN(c2ccc(C)cc2)C2(S1)SC(C(C)=O)=C(C)N2c1ccccc1 (centres undefined)	DT40 TDP1 no CPT 21µM, TDP1 cell CPT inconclusive
O=C(O)C1CCN(C(=O)c2ccc(Cl)cc2)CC1	none
COc1ccccc1C(=O)Nc1nc2cc3c(cc2s1)OCO3	TDP1 cell CPT inconclusive
COc1ccc2nc(N(Cc3cccnc3)C(=O)c3ccco3)sc2c1	none (no result: IL1B secr inh, HT1080NT lethal, HT1080 IDH1KD tx)
Cc1c(C(=O)N(Cc2ccc(N(C)C)cc2)CC2CCCO2)oc2ccccc12 (centres undefined)	IL1B secr inh inconclusive, DT40 TDP1 no CPT 23µM, TDP1 cell CPT 23µM
CCOc1ccc(C(=O)NCC2OCCc3ccccc32)cc1 (centres undefined)	none
CCOc1ccc2ncc3c(-c4ccccc4)nn(CC(=O)Nc4cccc(F)c4)c3c2c1	none (no result: IL1B secr inh, HT1080NT lethal, HT1080 IDH1KD tx)
[O-]/C(=C(\C(=S)Nc1ccc(SC(F)F)cc1)[n+]1ccccc1)c1cc(Cl)ccc1Cl	DT40 TDP1 no CPT 16µM, TDP1 cell CPT 16µM
Cc1ccc(CNc2nc(C)c(-c3ccn(CCN4CCOCC4)n3)s2)o1	none (no result: IL1B secr inh, HT1080NT lethal, HT1080 IDH1KD tx)
CCOc1ccc(NC(=S)Nc2ccc3nsnc3c2)cc1	DT40 TDP1 no CPT 8.2µM, TDP1 cell CPT 5.8µM
O=C(Cc1cccs1)N(c1ccc(F)cc1)C1(C(=O)NC2CCCCC2)CCCC1	DT40 TDP1 no CPT 23µM, TDP1 cell CPT inconclusive
Cc1ccc(-c2c[n+](CC(=O)Nc3ccccc3C)c3n2CCC3)cc1	IL1B secr inh -53, DT40 TDP1 no CPT inconclusive, TDP1 cell CPT inconclusive
O=C(CN1CCOCC1)N/N=C/c1ccco1	none
Cc1ccc(-c2nc(CS(=O)CC(=O)N3CCN(c4ccccc4)CC3)c(C)o2)cc1 (centres undefined)	DT40 TDP1 no CPT 14.6µM, TDP1 cell CPT 23.1µM
CCOc1ccc(S(=O)(=O)N2CCCC(C(=O)NCc3ccccn3)C2)cc1Cl (centres undefined)	DT40 TDP1 no CPT 16µM, TDP1 cell CPT inconclusive
C=C1CC2C(=O)N(Cc3ccccc3)C(C(=O)OCC)(C(=O)OCC)C1N2C(=O)OC(C)(C)C (centres undefined)	DT40 TDP1 no CPT inconclusive, TDP1 cell CPT inconclusive
Fc1ccc(CSc2ccc3nnc(-c4ccccn4)n3n2)cc1	DT40 TDP1 no CPT inconclusive
COc1ccc(Oc2ccc(N/C=C/C(=O)C(C)(C)C)cc2)cc1	none
O=C(OCC(=O)N1CCCC1)c1ccc(Cl)c([N+](=O)[O-])c1	IL1B secr inh -57.3
O=[N+]([O-])c1ccc(S(=O)(=O)N2CCN(c3ccnc4cc(Cl)ccc34)CC2)cc1	DT40 TDP1 no CPT inconclusive, TDP1 cell CPT 18.4µM
Cc1cc(C(=O)N2CCCC(C(=O)c3cc(F)ccc3F)C2)c(C)o1 (centres undefined)	DT40 TDP1 no CPT 18µM, TDP1 cell CPT inconclusive
O=C(O)CC1(O)C(=O)N(Cc2ccccc2)c2ccccc21 (centres undefined)	none
COc1cc(Br)cc(/C=N/NC(=O)Cc2ccc(C(F)(F)F)cc2[N+](=O)[O-])c1O	DT40 TDP1 no CPT 2.59µM, TDP1 cell CPT 1.84µM, HT1080NT lethal inconclusive, HT1080 IDH1KD tx 16.4µM
CCN(CC)S(=O)(=O)c1ccc(OC)c(NC(=S)Nc2cccc(C)c2C)c1	DT40 TDP1 no CPT inconclusive, TDP1 cell CPT inconclusive
CC(C)(C)c1ccc(C(O)c2ncc(-c3ccc4ccccc4c3)[nH]2)cc1 (centres undefined)	DT40 TDP1 no CPT 18µM, TDP1 cell CPT inconclusive, HT1080NT lethal inconclusive, HT1080 IDH1KD tx inconclusive
CCc1ccc(NC(=O)C(=O)NCC(c2cccnc2)N2CCN(Cc3ccccc3)CC2)cc1 (centres undefined)	DT40 TDP1 no CPT 8.2µM, TDP1 cell CPT 12µM (no result: IL1B secr inh, HT1080NT lethal, HT1080 IDH1KD tx)
CN1CCN(c2ncncc2-c2ccccc2Cl)CC1	none (no result: IL1B secr inh, HT1080NT lethal, HT1080 IDH1KD tx)
Cc1noc(C)c1-c1ccc2ncnc(N3CCC(C(=O)O)CC3)c2c1	TDP1 cell CPT inconclusive (no result: IL1B secr inh, HT1080NT lethal, HT1080 IDH1KD tx)
COc1ccc(OC)c(S(=O)(=O)N/N=C\c2c[nH]c3ccccc23)c1	DT40 TDP1 no CPT 9.2µM, TDP1 cell CPT 18µM
CCN(CC(=O)Nc1ccc(NC(C)=O)cc1)C(=O)c1cn(-c2ccccc2)nc1-c1cccs1	DT40 TDP1 no CPT inconclusive
COc1cc(-c2noc(CCC(=O)Nc3cc(C)ccc3C)n2)cc(OC)c1OC	DT40 TDP1 no CPT 12µM, TDP1 cell CPT 18µM (no result: IL1B secr inh, HT1080NT lethal, HT1080 IDH1KD tx)
Cn1c(=O)c(C(=O)CN2CCc3ccccc32)c(N)n(Cc2ccccc2)c1=O	DT40 TDP1 no CPT 18µM, TDP1 cell CPT 13µM
CC(/C=C/c1ccco1)=N\NC(=O)COc1ccc(C)c(C)c1	none
O=[N+]([O-])c1ccc2c(c1)C=C/C2=C\c1ccccc1	none (no result: IL1B secr inh, HT1080NT lethal, HT1080 IDH1KD tx)
O=C(NCCN1CCN(C(=O)c2ccc(F)cc2)CC1)c1ccc(F)cc1	none
CC(C)Cn1c(SC(C)C(=O)NC2CC2)nnc1-c1ccccc1F (centres undefined)	none
COc1ccccc1CCc1nnc(CCC(=O)N(C)Cc2cccc3cnccc23)o1	DT40 TDP1 no CPT 23µM, TDP1 cell CPT inconclusive
O=C(C1CCCCC1)N1CCN(c2ccnc3cc(Cl)ccc23)CC1	IL1B secr inh inconclusive, DT40 TDP1 no CPT 11.6µM, TDP1 cell CPT 10.3µM, HT1080 IDH1KD tx inconclusive
Cc1cc(C(=O)COc2cccnc2[N+](=O)[O-])c(C)n1-c1ccccc1F	DT40 TDP1 no CPT 9.2µM, TDP1 cell CPT 18µM
